# Inconclusive results are not listed. Calls of active or inactive are those of the source. The calls were made as follows, unless noted: active = hit-call score of the fitted dose curve at least 0.9, where 1 is the maximum; inactive = score below 0.9.
# How the values were obtained:
# [1] = molecular target: human Vitamin D Receptor (VDR), VDR (gene 7421) (UniProt P11473); assay: ATG_VDR_TRANS: Attagene TRANS-FACTORIAL HepG2 Assay for human Vitamin D Receptor (VDR) (AID 2283022; active = hit-call score of the fitted dose curve at least 0.9, where 1 is the maximum)
# Sequence of human Vitamin D Receptor (VDR), VDR (gene 7421) (P11473 whole entry, looked up, the tested form may be a part): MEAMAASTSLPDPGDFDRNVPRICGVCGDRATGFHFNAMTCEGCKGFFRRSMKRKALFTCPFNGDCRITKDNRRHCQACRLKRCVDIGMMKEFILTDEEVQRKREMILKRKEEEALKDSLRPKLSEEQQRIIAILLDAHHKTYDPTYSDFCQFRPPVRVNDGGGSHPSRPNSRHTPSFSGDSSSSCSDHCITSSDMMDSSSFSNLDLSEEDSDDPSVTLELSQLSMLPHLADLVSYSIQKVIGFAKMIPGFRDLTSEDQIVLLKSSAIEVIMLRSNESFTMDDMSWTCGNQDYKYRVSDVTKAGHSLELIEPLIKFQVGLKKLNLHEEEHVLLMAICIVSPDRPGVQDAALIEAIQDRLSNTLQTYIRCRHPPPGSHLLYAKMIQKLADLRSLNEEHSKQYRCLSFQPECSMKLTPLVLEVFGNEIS
# Summary of the method: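 Fluorescence of labelled reporter cDNA fragments, resolved by capillary electrophoresis, gives mRNA induction after 24 h treatment of HepG2 cells carrying transfected Gal4-fusion reporter units. Activity is fitted in the positive direction with DMSO as baseline.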
# [2] = read-out: Human Leukocyte Antigen - DR isotype (HLADR), HLA-DRA (gene 3122); assay: BSK_3C_HLADR: BioMAP Diversity Plus: 3C Assay for Human Leukocyte Antigen - DR isotype (HLADR) Biomarker Activity (AID 2283019); conditions: primary human endothelial cells (HUVEC); actives raise or lower the signal;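 also: ELISA of cell-surface HLA-DR on HUVEC 24 h after dosing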
# Summary of the method: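 Endothelial cells from human umbilical vein are treated with test chemical; after 24 h, HLA-DR levels are measured by ELISA. Data are fitted in both directions using DMSO as the baseline.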
# [3] = read-out: Interleukin-8 (IL8), CXCL8 (gene 3576); assay: BSK_3C_IL8: BioMAP Diversity Plus: 3C Assay for Interleukin-8 (IL8) Biomarker Activity (AID 2283020); conditions: primary human endothelial cells (HUVEC); actives raise or lower the signal
# Summary of the method: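 Human vascular endothelial cells (umbilical vein) in the 3C system; IL-8 level detected by ELISA at 24 h post-dose, with DMSO as baseline.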
# [4] = read-out: Monokine induced gamma interferon (MIG), CXCL9 (gene 4283); assay: BSK_3C_MIG: BioMAP Diversity Plus: 3C Assay for Monokine induced gamma interferon (MIG) Biomarker Activity (AID 2283021); conditions: primary human endothelial cells (HUVEC); actives raise or lower the signal
# Summary of the method: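 After 24 h of treatment, human umbilical vein endothelial cultures (3C system) had their MIG biomarker level determined by ELISA, with DMSO serving as negative control.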
# [5] = BSK_3C_SRB: Viability Assessment in the BioMAP Diversity Plus: 3C Assay (AID 2283023); conditions: primary human endothelial cells (HUVEC);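 also: cells read 24 h after compound dosing; fitted both ways against DMSO so a hit may be signal rise or drop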
# Summary of the method: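 Cells were dosed with chemical, cultured 24 h, fixed with 10% TCA, stained with 0.1% SRB and read at 560 nm. Human umbilical vein endothelium was used; DMSO served as negative control and baseline.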
# [6] = read-out: Matrix Metallopeptidase 1 (MMP1), MMP1 (gene 4312); assay: BSK_BE3C_MMP1: BioMAP Diversity Plus: BE3C Assay for Matrix Metallopeptidase 1 (MMP1) Biomarker Activity (AID 2283024); conditions: primary human bronchial epithelial cells; actives raise or lower the signal
# Summary of the method: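 Dose cells, wait 24 h, run MMP1 ELISA; cells are human bronchial epithelial primaries. Both increases and decreases relative to DMSO counted.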
# [7] = BSK_3C_Vis: BioMAP Diversity Plus: 3C Assay for Morphology Visualization (AID 2283025); conditions: primary human endothelial cells (HUVEC);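 also: fitted both ways so gain or loss versus DMSO counts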;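 as to AC50: light microscopy image of cell morphology used as background control; cells imaged 24 h after dosing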
# Summary of the method: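 Endothelial cells from human umbilical vein were treated with test chemicals for 24 h and inspected by light microscopy for changes in cell conformation.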
# [8] = read-out: Pselectin, SELP (gene 6403); assay: BSK_4H_Pselectin: BioMAP Diversity Plus: 4H Assay for Pselectin Biomarker Activity (AID 2283026); conditions: primary human endothelial cells (HUVEC); actives raise or lower the signal
# Summary of the method: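 Human vascular endothelium from umbilical vein; P-selectin measured by ELISA at 24 h post-dose, with cytotoxicity checked by sulforhodamine B total-protein staining in parallel cultures (0.1% SRB after 10% TCA fixation, read at 560 nm).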
# [9] = BSK_4H_SRB: Viability Assessment in the BioMAP Diversity Plus: 4H Assay (AID 2283027); conditions: primary human endothelial cells (HUVEC);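 also: cells exposed to compound for 24 h before staining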
# Summary of the method: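 Absorbance at 560 nm of SRB-stained total protein served as the viability read-out in confluent primary human umbilical vein endothelium 24 h after chemical treatment. Curves were fitted bidirectionally against DMSO as negative control.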
# [10] = BSK_BE3C_SRB: Viability Assessment in the BioMAP Diversity Plus: BE3C Assay (AID 2283028); conditions: primary human bronchial epithelial cells
# Summary of the method: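 Overt cytotoxicity was assessed as total protein in confluent human primary bronchial epithelial cultures 24 h after chemical addition, using 0.1% sulforhodamine B staining read at 560 nm.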
# [11] = read-out: Thrombomodulin, THBD (gene 7056); assay: BSK_3C_Thrombomodulin: BioMAP Diversity Plus: 3C Assay for Thrombomodulin Biomarker Activity (AID 2283029); conditions: primary human endothelial cells (HUVEC); actives raise or lower the signal
# Summary of the method: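 Thrombomodulin ELISA, human primary HUVEC, 24 h post-dose; data fitted in both directions relative to DMSO.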
# [12] = read-out: Vascular endothelial growth factor receptor 2 (Homo sapiens) (UniProt P35968); assay: BSK_4H_VEGFRII: BioMAP Diversity Plus: 4H Assay for Vascular endothelial growth factor receptor 2 (VEGFR2) Biomarker Activity (AID 2283031); conditions: primary human endothelial cells (HUVEC); actives raise or lower the signal
# Summary of the method: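 VEGFRII levels on human vascular endothelial primary cells were determined by ELISA at 24 hours post-dosing, with gain- or loss-of-signal fitted against DMSO controls.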
# [13] = read-out: Human Leukocyte Antigen - DR isotype (HLADR), HLA-DRA (gene 3122); assay: BSK_BE3C_HLADR: BioMAP Diversity Plus: BE3C Assay for Human Leukocyte Antigen - DR isotype (HLADR) Biomarker Activity (AID 2283032); conditions: primary human bronchial epithelial cells; actives raise or lower the signal
# Summary of the method: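 Signal came from an ELISA for HLA-DR in human bronchial epithelial primary cells harvested 24 h after treatment; gain- and loss-of-signal fitting used DMSO controls as reference.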
# [14] = read-out: Vascular cell adhesion molecule 1 (VCAM1), VCAM1 (gene 7412); assay: BSK_4H_VCAM1: BioMAP Diversity Plus: 4H Assay for Vascular cell adhesion molecule 1 (VCAM1) Biomarker Activity (AID 2283033); conditions: primary human endothelial cells (HUVEC); actives raise or lower the signal;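 as to outcome: cell-surface VCAM-1 protein measured by ELISA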
# Summary of the method: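 Endpoint derived from bidirectional fitting against DMSO controls of VCAM-1 ELISA signal in umbilical vein endothelial cells sampled at 24 h following treatment.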
# [15] = read-out: Interferon-gamma inducible Protein 10 (IP10), CXCL10 (gene 3627); assay: BSK_BE3C_IP10: BioMAP Diversity Plus: BE3C Assay for Interferon-gamma inducible Protein 10 (IP10) Biomarker Activity (AID 2283034); conditions: primary human bronchial epithelial cells; actives raise or lower the signal
# Summary of the method: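 Using primary human bronchial epithelial cultures, the assay captures IP-10 by ELISA one day (24 h) after exposure. Parallel SRB staining of total protein flags overt cytotoxicity. Fits run bidirectionally relative to DMSO.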
# [16] = read-out: Monokine induced gamma interferon (MIG), CXCL9 (gene 4283); assay: BSK_BE3C_MIG: BioMAP Diversity Plus: BE3C Assay for Monokine induced gamma interferon (MIG) Biomarker Activity (AID 2283035); conditions: primary human bronchial epithelial cells; actives raise or lower the signal;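 also: MIG protein measured by ELISA in BE3C cultures after 24 h of dosing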
# Summary of the method: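 MIG level was determined by ELISA after 24 h chemical treatment of primary human bronchial epithelial cells. Values were fitted bidirectionally with DMSO as the negative control and activity baseline.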
# [17] = read-out: Transforming growth factor beta 1 (TGFb1), TGFB1 (gene 7040); assay: BSK_BE3C_TGFb1: BioMAP Diversity Plus: BE3C Assay for Transforming growth factor beta 1 (TGFb1) Biomarker Activity (AID 2283036;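 also: TGF-b1 protein level measured by ELISA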); conditions: primary human bronchial epithelial cells; actives raise or lower the signal
# Summary of the method: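 In this human primary bronchial epithelial system, an ELISA quantified TGF-b1 one day after dosing. Endpoint changes in either direction were fitted relative to DMSO.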
# [18] = read-out: Plasminogen activator inhibitor-1 (PAI1), SERPINE1 (gene 5054); assay: BSK_BE3C_PAI1: BioMAP Diversity Plus: BE3C Assay for Plasminogen activator inhibitor-1 (PAI1) Biomarker Activity (AID 2283037); conditions: primary human bronchial epithelial cells; actives raise or lower the signal
# Summary of the method: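 PAI-1 biomarker levels in treated human bronchial epithelial cells are determined by ELISA at 24 h. Both increases and decreases relative to DMSO are fitted.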
# [19] = read-out: urokinase plasminogen activator (uPA), PLAU (gene 5328); assay: BSK_BE3C_uPA: BioMAP Diversity Plus: BE3C Assay for urokinase plasminogen activator (uPA) Biomarker Activity (AID 2283038); conditions: primary human bronchial epithelial cells; actives raise or lower the signal;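 also: uPA protein level quantified by ELISA in cell cultures; uPA read one day after compound addition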
# Summary of the method: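 Measured by ELISA: uPA from human primary bronchial epithelial cells 24 h after chemical treatment. Values derive from bidirectional curve fitting with DMSO serving as negative control. Total protein by SRB staining in parallel wells flagged overt cytotoxicity.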
# [20] = read-out: Urokinase-type plasminogen activator receptor (uPAR), PLAUR (gene 5329); assay: BSK_4H_uPAR: BioMAP Diversity Plus: 4H Assay for Urokinase-type plasminogen activator receptor (uPAR) Biomarker Activity (AID 2283030); conditions: primary human endothelial cells (HUVEC); actives raise or lower the signal
# Summary of the method: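 Chemicals are dosed onto human vascular endothelial primary cells (umbilical vein). After 24 h, uPAR is read by ELISA. Gain or loss of signal is fitted relative to DMSO.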
smiles,measurement,setting,value
C1CCC(NC2CCCCC2)CC1,outcome,[1],inactive
CCC(=O)C(CC(C)N(C)C)(c1ccccc1)c1ccccc1 (stereo not given),outcome,[2],inactive
same,outcome,[3],inactive
same,outcome,[4],inactive
same,outcome,[5],inactive
same,outcome,[6],inactive
same,outcome,[7],inactive
same,outcome,[8],inactive
same,outcome,[9],inactive
same,outcome,[10],inactive
same,outcome,[11],inactive
same,outcome,[12],inactive
same,outcome,[13],inactive
same,outcome,[14],inactive
same,outcome,[15],inactive
same,outcome,[16],inactive
same,outcome,[17],inactive
same,outcome,[18],inactive
same,outcome,[19],inactive
COC(=O)c1sccc1S(=O)(=O)NC(=O)Nc1nc(C)nc(OC)n1,outcome,[2],inactive
same,outcome,[3],inactive
same,outcome,[4],inactive
same,outcome,[5],inactive
same,outcome,[6],inactive
same,outcome,[7],inactive
same,outcome,[8],inactive
same,outcome,[9],inactive
same,outcome,[10],inactive
same,outcome,[11],inactive
same,outcome,[20],inactive
same,outcome,[12],inactive
same,outcome,[13],inactive
same,outcome,[14],inactive
same,outcome,[15],inactive
same,outcome,[17],inactive
same,outcome,[18],inactive
same,outcome,[19],inactive
CC(=O)C(Cl)C(=O)N(C)C (stereo not given),AC50,[3],11.7 µM (active)
same,outcome,[4],inactive
same,outcome,[1],inactive
same,outcome,[5],inactive
same,outcome,[6],inactive
same,AC50,[7],37.5 µM (active)
same,AC50,[8],15.6 µM (active)
same,outcome,[9],inactive
same,outcome,[10],inactive
same,outcome,[11],inactive
same,outcome,[12],inactive
same,AC50,[13],26.9 µM (active)
same,AC50,[14],24.3 µM (active)
same,AC50,[15],20 µM (active)
same,outcome,[17],inactive
same,outcome,[18],inactive
same,outcome,[19],inactive
CCC[CH2][Sn]([CH2]CCC)([CH2]CCC)[O]C(=O)c1ccccc1,outcome,[1],inactive
CCCCP(CCCC)CCCC,outcome,[1],inactive
Cc1ccccc1N,outcome,[2],inactive
same,outcome,[3],inactive
same,outcome,[4],inactive
same,outcome,[5],inactive
same,outcome,[6],inactive
same,outcome,[7],inactive
same,outcome,[8],inactive
same,outcome,[9],inactive
same,outcome,[10],inactive
same,outcome,[11],inactive
same,outcome,[20],inactive
same,outcome,[12],inactive
same,outcome,[13],inactive
same,outcome,[14],inactive
same,outcome,[15],inactive
same,outcome,[17],inactive
same,outcome,[18],inactive
Nc1cccc2ccccc12,outcome,[2],inactive
same,outcome,[3],inactive
same,outcome,[4],inactive
same,outcome,[5],inactive
same,outcome,[6],inactive
same,outcome,[7],inactive
same,outcome,[8],inactive
same,outcome,[9],inactive
same,outcome,[10],inactive
same,outcome,[11],inactive
same,outcome,[13],inactive
same,outcome,[14],inactive
same,AC50,[15],20 µM (active)
same,outcome,[16],inactive
same,outcome,[17],inactive
same,outcome,[18],inactive
same,outcome,[19],inactive

# — PubChem BioAssay (EPA / NIEHS)
